Source: PubChem
The list is not random: actives were taken first. Their share in the collection is about 17%.
TDP1 cell noCPT – qHTS for Inhibitors of human tyrosyl-DNA phosphodiesterase 1 (TDP1): qHTS in cells in absence of CPT | DT40 Tdp1-/- hTDP1 cells, no CPT, ATP luminescence, 48 h | Potency, µM (titrated, usually from 46.2 µM), without a hit: at the top dose activity change, negative = growth inhibition, usual class: inhibitors | 15% of 420,000 active | AID 686978, 2013; further: on the % scale 0 is the no-effect control and ±100 the full control effect; nearly all actives have a fitted effect of over 55% in size
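Growth of hTDP1-complemented DT40 Tdp1-knockout cells is measured by ATP luminescence after at least 48 hr compound exposure at 37 °C, with DMSO substituting for the 20 nM CPT used in the parallel screen.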
TGFb SMAD3 inh – blocks TGF-b signaling; Potency, µM (doses to about 46.1 µM), for the others: at the highest dose activity, negative = inhibition, usual class: inhibitors; HepG2 CAGA-GFP TGF-b/SMAD3 reporter, GFP fluorescence, 18 h; TGF-beta stimulated, 500 pg/mL final; 1.2% of 410,000 active; further: on the % scale 0 is the no-effect control and ±100 the full control effect; nearly all actives have a fitted effect of over 65% in size
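Using HEPG2 CAGA-GFP reporter cells at 1000 cells/well, we pinned test compounds, stimulated with recombinant TGF-beta (500 pg/mL final) and measured total well GFP after 18 h.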
ATXN viability – reduces viability in counter-screen for ATXN expression inhibitors; S2 cells (HEK-293 line with an ATXN2-luciferase reporter) viability, CellTiter-Fluor protease fluorescence, 24 h; Potency, µM (top dose mostly 56.7 µM), hits mostly cytotoxic; 0.49% of 400,000 active; further: nearly all actives have a fitted effect of over 40% in size
HepG2 tox – HepG2 cytotoxicity, counter-screen for TGF-b inhibitors; HepG2 CAGA-GFP viability, ATP luminescence, 18 h; Potency, µM (highest dose often 46.1 µM), without a hit: at the top dose activity change, negative = cytotoxicity, most hits filed as cytotoxic; 0.76% of 410,000 active; AID 588856
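HepG2 CAGA-GFP cells (1000/well, DMEM with 1% FBS) received compound, then TGF-beta at 500 pg/mL final, and were incubated 18 hours at 37 degrees C. Viability was read by CellTiter-Glo luminescence. Media-only wells were set as complete cell-killing and DMSO as no toxicity.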
ATXN2 expr inh – ATXN2 expression inhibition; HEK-293 ATXN2-luciferase reporter, luminescence, 24 h; Potency, µM (doses to about 57 µM), inactives show top-dose activity change, negative = inhibition, actives largely listed as inhibitors; 0.72% of 360,000 active; AID 1745845; further: on the % scale 0 is the no-effect control and ±100 the full control effect; nearly all actives have a fitted effect of over 55% in size
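qHTS (up to 57 uM final) was run with 24 h compound exposure of reporter cells at 37 °C. Each well was multiplexed: SteadyGlo luminescence measured ATXN2-luciferase expression after a fluorogenic Gly-Phe-AFC viability readout (25 uM final).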
TDP1 cell CPT – DT40-hTDP1 cell growth loss with CPT; chicken DT40 Tdp1-/-;hTDP1 cells + 20 nM CPT, ATP luminescence, 48 h; Potency, µM (top dose mostly 46.2 µM), for the others: at the highest dose activity change, negative = growth inhibition, hits mostly inhibitors; 12% of 420,000 active; AID 686979; further: on the % scale 0 is the no-effect control and ±100 the full control effect; nearly all actives have a fitted effect of over 55% in size
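Cell growth measured by CellTiter-Glo luminescence after a minimum 48 h, 37 C compound exposure with 20 nM CPT in Tdp1-knockout DT40 cells stably expressing hTDP1, seeded 400/well; qHTS titration format.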
Starred values were filed as active, the others as inactive; i = inactive; ? = inconclusive; · = not tested or not shown; ! = repeats disagree; [ ] = dose if it differs, or a comment. The call rests on the fitted dose curve; in most records, active means well fitted curve in the direction sought with a large enough effect; inconclusive means small, poorly fitted or top-dose-only effect, or another doubt; inactive means no such curve, though single readings can be large; an effect the other way counts as inactive or inconclusive. Potency means the concentration at half of the fitted maximal effect.

SMILES	TDP1 cell noCPT	TGFb SMAD3 inh	ATXN viability	HepG2 tox	ATXN2 expr inh	TDP1 cell CPT
Cc1cc(C(=O)CN2C(=O)C(=O)N(C3CCCC3)C2=O)c(C)n1CCc1ccc(F)cc1	?	2%	i	-3%	-20%	18µM*
O=C1CC(c2ccccc2)=Nc2ccccc2N1	-1%	0%	i	-1%	31%	7%
O=C(c1ccccn1)N1CCN(S(=O)(=O)c2ccccc2)CC1	-2%	1%	i	-13%	8%	-21%
Cc1nnc(NC(=O)CSCc2cc(=O)c3ccccc3[nH]2)s1	-1%	-3%	i	-12%	5%	-3%
COc1ccc(-c2cc3ccccc3n2CC(O)CN2CCC(C)CC2)cc1 (stereo not given)	23µM*	-9%	?	-23%	-4%	?
Cc1cccc(NC(=S)N/N=C/c2cccn2Cc2ccc(F)cc2)c1	16µM*	3%	i	-37%	10%	?
C[C@H]1CN([C@@H](C)CO)C(=O)c2cc(Br)cnc2O[C@H]1CN(C)Cc1ccc(Oc2ccccc2)cc1	16µM*	0%	?	-31%	-34%	18µM*
COCCn1c(=O)c(-c2ccc(Cl)cc2)nc2cnc(Oc3ccccc3)nc21	-27%	·	·	·	·	1%
CCN(CC)c1ccc(S(=O)(=O)N2CCOCC2)cc1NC(=O)CNCc1cccc(Cl)c1	15µM*	?	?	-20%	?	18µM*
COC(=O)C(C)Sc1nc2c(cnn2-c2ccc(Cl)cc2)c(=O)[nH]1 (stereo not given)	10%	0%	i	3%	-11%	-16%
CCCCCCn1c(=O)n2n(c1=O)C[C@]1(OC(=O)NC3CCCC3)CN(S(=O)(=O)c3ccc(C)cc3)C[C@]1(O)C2	23µM*	?	?	-23%	?	?
O=C(NNC(=O)c1ccc(SCC2CCCO2)c([N+](=O)[O-])c1)c1ccc(F)cc1 (stereo not given)	20µM*	31%	i	0%	-8%	?
COc1ccc(C(=O)Nc2ccc3ccccc3n2)cc1OC	?	8%	i	-8%	·	?
CCCCNC(=O)C1CC(c2ccc(C(F)(F)F)cc2)=NO1 (stereo not given)	9.2µM*	?	i	2%	8%	18µM*
CC(=O)Nc1ccc(Sc2ncccc2C(=O)Nc2ccc(OC(F)(F)F)cc2)cn1	5.2µM*	2%	i	-2%	8%	6.5µM*
CN(C(=O)COC(=O)CNC(=O)c1sc2ccccc2c1Cl)c1ccccc1	-8%	-14%	?	11%	-8%	-21%
Cc1ccc(C)c(C(=O)COC(=O)Cn2c(C)csc2=O)c1	10%	8%	i	1%	7%	1%
CCOC(=O)c1[nH]c(C)c(C(=O)N(C)Cc2ccccc2)c1C	?	10%	i	-20%	-2%	?
CCOc1ccc(NS(=O)(=O)c2ccc(NC(=O)N3CCCC3)cc2)cc1	?	3%	i	1%	-7%	-30%
O=C(Nc1ccc(Cl)cc1Cl)c1cc(S(=O)(=O)N2CCC3(CC2)OCCO3)ccc1F	16µM*	9%	·	5%	·	16µM*
COc1ccccc1NC(=S)NCCc1c[nH]c2ccccc12	18µM*	-18%	i	-12%	-1%	15µM*
COc1cc(NC(=O)CSc2ncnc3c2cnn3Cc2ccccc2)cc(OC)c1	?	-4%	i	-14%	2%	?
C[n+]1cccc(O)c1SCc1ccccc1	4.6µM*	?	14µM*	-64%	?	5.2µM*
Cc1cc2nc(C)c3c(n2n1)CCC3	-1%	7%	i	16%	-5%	5%
Cc1ccc(-c2cc3nc(-c4ccccc4)cc(NCCCO)n3n2)cc1	?	-4%	i	-30%	·	?
SMILES	TDP1 cell noCPT	TGFb SMAD3 inh	ATXN viability	HepG2 tox	ATXN2 expr inh	TDP1 cell CPT
COc1ccc(C(=O)NCc2nnnn2-c2ccc(C)c(C)c2)cc1	-27%	-3%	·	-2%	·	?
Cc1ccc(S(=O)(=O)c2nnn3c2nc(N(C)Cc2ccccc2)c2cc(Cl)ccc23)cc1C	12µM*	-1%	i	1%	8%	13µM*
CC(C)Oc1cc(NC(=O)CS(=O)CC(=O)Nc2cccc(C(F)(F)F)c2)c(Cl)cc1Cl (stereo not given)	16µM*	11µM*	i	-114%	-22%	21µM*
O=C1NC(c2ccc(-c3ccccc3[N+](=O)[O-])o2)C(C(=O)c2ccc(F)cc2)C(O)(C(F)(F)F)N1 (stereo not given)	?	?	i	-25%	1%	?
CC(NC(=O)c1ccc(C(C)(C)C)cc1)C(c1cccs1)N1CCOCC1 (stereo not given)	?	-8%	i	-25%	9%	?
COC(=O)COc1ccc(-c2ccccc2)cc1C=O	23µM*	-7%	i	-3%	7%	?
CC1=C(CO)C(=O)O[C@@H]([C@@H](C)[C@H]2CC[C@H]3[C@@H]4C[C@H]5O[C@]56[C@@H](O)C=CC(=O)[C@]6(C)[C@@H]4CC[C@]23C)C1	·	·	·	·	3.1µM*	·
CC(C)NC(=O)c1ccc(-c2cccc(C(F)(F)F)c2)o1	-29%	?	i	3%	8%	9%
COc1ccc(C(=O)Cn2c(=N)n(C)c3ccccc32)cc1	21µM*	-2%	?	-19%	19%	?
CCN1/C(=C/C=C/c2oc3ccc(-c4ccccc4)cc3[n+]2CC)Oc2ccc(-c3ccccc3)cc21	0.073µM*	103%	·	-111%	9.5µM*	0.0073µM*
CCOC(=O)Cn1c(=O)n(CC2CCCO2)c2nc(-c3ccccc3F)nc(C(N)=O)c21 (stereo not given)	·	1%	i	-4%	6%	·
CC(=O)Nc1ccc(C=NNc2ccc([N+](=O)[O-])cc2S(=O)(=O)Nc2ccccc2C(=O)O)cc1	0%	2%	i	-4%	5%	5%
COc1ccc(-c2noc(CN(C)C(=O)c3ccoc3C)n2)cc1	16µM*	-1%	i	7%	10%	?
